Molecules are shown by their SMILES. The campaign covered roughly 1,000 compounds. About 230 (23%) were called active. About 1% were inconclusive and are not listed. The rule behind the calls is not given here. Some of the results follow. Potency and affinity values are given separately.

These results are taken from PubChem BioAssay AID624273 (Broad Institute, 2012).

The assay deals with Long-chain-fatty-acid--AMP ligase FadD28 (Mycobacterium tuberculosis (strain ATCC 25618 / H37Rv)) (UniProt P9WQ59). The assay can be described thus: inhibitors of FadD28 bisubstrate probe binding, dose response, biochemical, fluorescence polarization, cherry-pick (AID 624273). The conditions noted are these: series mostly up to 50 µM; activity change, negative = inhibition: at the top concentration. (Polarisation of emitted light reports the rotation of a fluorescent probe.)
Chain of Long-chain-fatty-acid--AMP ligase FadD28 (Mycobacterium tuberculosis (strain ATCC 25618 / H37Rv)) (P9WQ59 whole entry, looked up): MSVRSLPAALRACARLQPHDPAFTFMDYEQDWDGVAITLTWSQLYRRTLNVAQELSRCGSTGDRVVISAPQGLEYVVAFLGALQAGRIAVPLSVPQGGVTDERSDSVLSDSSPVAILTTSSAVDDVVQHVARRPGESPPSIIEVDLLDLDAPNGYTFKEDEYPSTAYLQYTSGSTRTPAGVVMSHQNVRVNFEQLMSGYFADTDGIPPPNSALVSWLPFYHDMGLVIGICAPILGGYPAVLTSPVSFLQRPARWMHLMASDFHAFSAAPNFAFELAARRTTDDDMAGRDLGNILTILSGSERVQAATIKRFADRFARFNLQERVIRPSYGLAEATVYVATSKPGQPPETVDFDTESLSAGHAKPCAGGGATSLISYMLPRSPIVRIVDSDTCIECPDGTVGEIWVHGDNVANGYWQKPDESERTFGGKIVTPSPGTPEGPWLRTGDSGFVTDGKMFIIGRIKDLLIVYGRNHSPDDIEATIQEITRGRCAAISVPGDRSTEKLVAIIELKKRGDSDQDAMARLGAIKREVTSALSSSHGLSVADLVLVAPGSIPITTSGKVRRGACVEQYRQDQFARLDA
Turning to `COc1ccc(-c2coc3cc(O[C@@H]4O[C@H](CO)[C@@H](O)[C@H](O)[C@H]4O)ccc3c2=O)cc1`, the “activity change, negative = inhibition” value is -3.03% (inactive).
Turning to `Cc1ccc(OCc2n[nH]c(=S)n2-c2ccc(Br)cc2)cc1`, the “activity change, negative = inhibition” value was -6.22% (inactive).
For the molecule `Cc1ccc2c(c1)N(C(=O)NC1CCCCC1)C(C)(C)CC2C` (centres undefined), the “activity change, negative = inhibition” value is -2.78% (inactive).
Consider `COc1ccc(S(=O)(=O)N2CCCCCC2)cc1NC(=O)c1ccccc1S(C)(=O)=O`, for which the “activity change, negative = inhibition” value is -4.29% (inactive).
Regarding `Cc1ccc(C(=O)N2CCCC2)cc1S(=O)(=O)N1CCOCC1`, the “activity change, negative = inhibition” value is -10.9% (inactive).
For `COc1ccc(-n2nnnc2SCC(=O)Nc2ccccc2N2CCOCC2)cc1OC` the value was -5.58% (inactive); for `COc1cc([N+](=O)[O-])ccc1NC(=S)NC(=O)CC(C)(C)C`, -11.9% (inactive); for `Cc1cc(NCC(=O)Nc2ccc(C)c(S(=O)(=O)N3CCOCC3)c2)ccc1Br`, -7.05% (inactive).
With `O=C(Nc1ccc(NC(=O)c2cc([N+](=O)[O-])ccc2N2CCOCC2)cc1)c1cccs1`, the “activity change, negative = inhibition” value is -10.1% (inactive).
As for `Cc1ccc(NC(=O)COC(=O)c2cccc(OC(F)F)c2)cc1S(=O)(=O)N1CCCCC1`, the figure is -4.36% (inactive); as for `O=C(c1cc(COc2ccc3c(c2)CCCC3)on1)N1CCCC1`, -13.7% (inactive).
As for `O=C(c1cccc(C(F)(F)F)c1)N1CCN(CCc2ccccc2)CC1`, the figure is 3.31% (inactive); as for `Cc1[nH]n(-c2ccc(Cl)cc2)c(=O)c1C=Nc1ccc(S(=O)(=O)N2CCOCC2)cc1`, -0.291% (inactive).
As for `O=C(Cn1cc(S(=O)(=O)Cc2cccc([N+](=O)[O-])c2)c2ccccc21)N1CCOCC1`, the figure is -3.46% (inactive); as for `COC(=O)c1cc(S(=O)(=O)Nc2ccsc2C(=O)OC)oc1C`, -7.11% (inactive).
In the case of `Cc1nnc(SCC(=O)Nc2ccc(F)cc2)n(N)c1=O`, the “activity change, negative = inhibition” value is -5.63% (inactive).
As for `O=C1/C(=C/c2ccco2)SC(=S)N1CCC(=O)N1CCCCC1CCO` (centres undefined), the figure is -10.4% (inactive); as for `N#Cc1ccccc1NC(=O)CNc1ccc(Cl)c(C(F)(F)F)c1`, -2.52% (inactive); as for `COc1cc2c(cc1OC)C(=O)C(Br)CC2` (centres undefined), -9.76% (inactive).
`O=C(O)CSC(C(=O)Nc1ccc(C(F)(F)F)cc1)c1ccccc1` (centres undefined): the “activity change, negative = inhibition” value is -8.44% (inactive).
As for `COCc1[nH][nH]c(=O)c1C=Nc1ccc(C(F)(F)F)cc1`, the figure is -12.3% (inactive); as for `NS(=O)(=O)c1ccc(NC(=O)c2ccc3c(c2)OCO3)cc1`, -3.68% (inactive).
With `Cc1nonc1C(=O)N/N=C/c1ccc([N+](=O)[O-])o1`, the “activity change, negative = inhibition” value was -12.6% (inactive).
For `COC(=O)[C@]1(Cc2ccccc2)N[C@H](CN(C)S(=O)(=O)c2ccc(-c3ccccc3)cc2)[C@@H]2C(=O)N(C)C(=O)[C@@H]21` the value was -27.4% (inactive); for `COc1cccc(CN(C)C(=O)CC2C(=O)NCCN2C2Cc3ccccc3C2)c1` (centres undefined), 1.96% (inactive).
For `COc1cc(/C=C/c2ccc3cccc(O)c3n2)cc(OC)c1OC` the value was -5.24% (inactive); for `Cc1ccn2c(Nc3ccccc3C)c(-c3ccccn3)nc2c1`, -4.56% (inactive); for `Cc1nn(Cc2ccc(F)cc2)c2sc(C(=O)Nc3ccccc3N3CCOCC3)cc12`, -3.07% (inactive).
As to `O=C1CCCC(=NNC(=O)c2cc3ccccc3cc2O)C1`, the “activity change, negative = inhibition” value is 3.46% (inactive).
For `O=C(O)CCC(=O)Nc1ccc(C(=O)OCC(=O)c2ccc(Cl)cc2)cc1` the value was -18.5% (inactive); for `Cn1nc(CC(=O)NC2CCCCCCCCCCC2)c2ccccc2c1=O`, -3.2% (inactive); for `O=C(Nc1cccc([N+](=O)[O-])c1)NC1CCCCCCC1`, -11.6% (inactive).
As for `FC(F)Sc1ccc(NC(=S)NCc2ccccc2)cc1`, the figure is -12.6% (inactive).
Turning to `O=C(COC(=O)c1nc(Cl)ccc1Cl)NCc1ccccc1`, the “activity change, negative = inhibition” value was -10.5% (inactive).
As for `CCCC(C(=O)NCCC(C)C)N(Cc1ccccc1)C(=O)c1snc(C(N)=O)c1N` (centres undefined), the figure is -8.21% (inactive).
Consider `O=S(=O)(CCN1CCN(c2ccccc2O)CC1)c1cc(Cl)ccc1Cl`, for which the “activity change, negative = inhibition” value is -5.55% (inactive).
As for `COc1ccc(NC(=O)Nc2ccc3c(c2)C(=O)N([C@@H](C)CO)C[C@@H](C)[C@@H](CN(C)S(=O)(=O)c2cccs2)O3)cc1`, the “activity change, negative = inhibition” value is -15.6% (inactive).
As for `CCN(CC)c1ccc(NC(=O)Nc2ccc(C(C)=O)cc2)cc1`, the figure is -9.89% (inactive).
As for `O=C(NN=Cc1ccc(N(CCCl)CCCl)cc1)c1cccnc1`, the figure is -10.7% (inactive).
With `COc1ccc(Cl)cc1C(=O)Nn1c(-c2cccs2)nc2ccccc2c1=O`, the “activity change, negative = inhibition” value is -10.4% (inactive).
As for `O=C(Nc1ccc(F)cc1F)NC1CCCCCCC1`, the figure is -10.6% (inactive).
Regarding `CCOc1ccc(N=C2SC(C(=O)Nc3ccccc3C#N)C(N)=C2C(=O)Nc2ccc(Cl)cc2)cc1` (centres undefined), the “activity change, negative = inhibition” value is -2.7% (inactive).
Regarding `CCOc1ccc(NC(=O)Cn2sc3nc(C)cc(C)c3c2=O)cc1`, the “activity change, negative = inhibition” value is 1.98% (inactive).
As for `c1ccc(-c2cc(-c3ccccc3)on2)cc1`, the figure is -4.78% (inactive); as for `N#Cc1ccc(NCCc2ccccn2)c([N+](=O)[O-])c1`, -4.35% (inactive).
For `CCCCC(=O)Nc1cc([N+](=O)[O-])ccc1Cl` the value was -3.25% (inactive); for `CCS(=O)(=O)c1ncc(Cl)c(C(=O)Nc2ccc(S(=O)(=O)N3CCC(C)CC3)cc2)n1`, -3.68% (inactive).
Turning to `CC12CCC(C(=O)NCCCn3ccnc3)(OC1=O)C2(C)C` (centres undefined), the “activity change, negative = inhibition” value is 0.92% (inactive).
Take `c1ccc2cc(OCCCn3ccnc3)ccc2c1`: the “activity change, negative = inhibition” value was 4.08% (inactive).
Consider `Cc1nn(CC(=O)NCc2ccco2)c(C)c1[N+](=O)[O-]`, for which the “activity change, negative = inhibition” value was -5.9% (inactive).
For the molecule `CC(C)(C)c1ccc(Cn2nnc3c(=O)[nH]c(C4CCCN(C(=O)c5cccs5)C4)nc32)cc1` (centres undefined), the “activity change, negative = inhibition” value was 1.02% (inactive).
With `COc1ccc(N=C2NC(=O)/C(=C\C=C\c3ccco3)S2)cc1`, the “activity change, negative = inhibition” value is -9.1% (inactive).
For `CCc1cccc2c(C(=O)COC(=O)c3ccccc3)c[nH]c12`, the “activity change, negative = inhibition” value was -7.51% (inactive).
For the molecule `CCc1cccc2c(C(=O)COC(=O)[C@@H]3CC(O)CN3S(=O)(=O)c3ccccc3[N+](=O)[O-])c[nH]c12` (some centres undefined), the “activity change, negative = inhibition” value was -1.47% (inactive).
For `CCN(C(=O)c1cc(OC)c(OC)c(OC)c1)C1CCCCC1` the value was -8.5% (inactive); for `COc1ccc(C(C)=O)cc1COC(=O)c1cnc(C)cn1`, -0.706% (inactive); for `O=C(c1cc2cc(Br)ccc2oc1=O)N1CCCC1`, -5.4% (inactive).
For `CC(C)CCOc1ccc(C(=O)N2CCCC2C(=O)O)cc1` (centres undefined) the value was -7.21% (inactive).
For `C[C@@H]1CN([C@H](C)CO)C(=O)c2cc(NC(=O)Nc3ccc(C(F)(F)F)cc3)ccc2O[C@H]1CN(C)S(=O)(=O)c1cccs1` the value was -6.05% (inactive).
Regarding `Cc1ccc(S(=O)(=O)Nc2ccc(O)c3ccccc23)c(C)c1`, the “activity change, negative = inhibition” value is -15.6% (inactive).
In the case of `Cc1noc(/C=C/N(C)C)c1S(=O)(=O)N1CCCC(C(=O)NC2CCCCC2C)C1` (centres undefined), the “activity change, negative = inhibition” value is -7.62% (inactive).
With `CCOC(=O)c1cccc(P(=O)(C(C)(C)C)C(C)(C)C)c1`, the “activity change, negative = inhibition” value was 1.89% (inactive).
As for `C=CC(COCc1ccccc1)N(C(=O)OC(C)(C)C)S(=O)(=O)c1ccccc1Br` (centres undefined), the figure is 0.184% (inactive); as for `C=CCC12C=C(OC)C(=O)OC(OC)(C1O)[C@H](c1ccc3c(c1)OCO3)[C@H]2C` (some centres undefined), -8.23% (inactive); as for `CCC1(CC)NC(=O)N(CC(=O)Nc2ccc(OCc3ccccc3)cc2)C1=O`, -6.91% (inactive).
As for `Cc1ccc(S(=O)(=O)NCC(=O)OCC(=O)N2CCN(C(=O)c3ccco3)CC2)cc1C`, the figure is -6.55% (inactive).
Regarding `CCc1cc(C(=O)O)c(NC(=O)C(c2ccccc2)c2ccccc2)s1`, the “activity change, negative = inhibition” value was -0.982% (inactive).
As for `CN1c2ccsc2C(O)=C(C(=S)Nc2ccc(F)c(Cl)c2)S1(=O)=O`, the figure is -7.32% (inactive); as for `CC1(C)Cc2ccccc2C(=NCCCC(=O)O)N1`, -2.17% (inactive); as for `Oc1c(Cl)cc(Cl)cc1/C=N/NC(=S)NC1CC2C=CC1C2` (centres undefined), -13.8% (inactive).
As for `CCCSc1ncc(Cl)c(C(=O)Nc2ccc(S(=O)(=O)N3CC(C)OC(C)C3)cc2)n1` (centres undefined), the figure is -0.797% (inactive).
As for `C=CCC[C@@H](Cc1ccc(F)cc1)C(=O)OC[C@@H](NC(=O)[C@@H](CC=C)CC(=O)N(CCO)Cc1ccccc1)c1ccccc1`, the figure is 2.84% (inactive); as for `O=C(Nc1ccccc1F)NC1CCCCCCC1`, -18.2% (inactive); as for `COC(=O)CN(c1ccc(OC)cc1)S(=O)(=O)c1ccc(OC)c(OC)c1`, 0.952% (inactive).
In the case of `COC(=O)C1=C(c2ccc3ccccc3c2)C[C@@H]2CC[C@H]1N2C(=O)N1CCC(O)CC1`, the “activity change, negative = inhibition” value is -1.57% (inactive).
In the case of `N=c1c(C(=O)NCc2ccco2)cc2c(=O)n3ccccc3nc2n1Cc1ccccc1`, the “activity change, negative = inhibition” value is -1.35% (inactive).
For `COC(=O)CCC(=O)N1CCCC(CO)(Cc2ccccc2F)C1` (centres undefined) the value was -0.525% (inactive).
Consider `O=C(O)C1Sc2[nH]c(=O)sc2C2c3ccc(O)cc3OC(=O)C12` (centres undefined), for which the “activity change, negative = inhibition” value was -16.8% (inactive).
As for `O=C(NC(NC(=S)Nc1c(Cl)cccc1Cl)C(Cl)(Cl)Cl)OCc1ccccc1` (centres undefined), the figure is 8.05% (inactive).
